The source of these data is PubChem BioAssay (Tox21).

Several values for one entry are separate records, joined by “and”; a condition that tells them apart may be missing. Equal values may be shown once. Results filed as inconclusive are left out. Where a structure was tested more than once in an assay, its records may differ in their call. Activity calls are given as the source filed them. Calls follow the shape of the dose curve; as a rule, active = well fitted inhibition curve with a large enough effect in the repeat runs; inconclusive = weak or mixed curves; inactive = no such curve, though single readings can be large or run the other way.
% is scaled to controls: 0 for no effect and ±100 for the full control effect; potency is read from the fitted curve at half-maximal effect.

In the assay the target is Cytochrome P450 1A2 (Homo sapiens) (UniProt P05177). Description: Cytochrome P450 Family 1 Subfamily A Member 2 (CYP1A2) small molecule antagonists: luciferase reporter qHTS assay (AID 1671199). Also: nearly all actives have a fitted effect of over 50% in size. Conditions: P450-Glo CYP1A2 enzyme, luciferin luminescence, 1 h; series mostly up to 115 µM; activity change, negative = inhibition: at the top concentration. The source says: National Center for Advancing Translational Sciences [NCATS]
Sequence of Cytochrome P450 1A2 (Homo sapiens) (P05177 whole entry, looked up): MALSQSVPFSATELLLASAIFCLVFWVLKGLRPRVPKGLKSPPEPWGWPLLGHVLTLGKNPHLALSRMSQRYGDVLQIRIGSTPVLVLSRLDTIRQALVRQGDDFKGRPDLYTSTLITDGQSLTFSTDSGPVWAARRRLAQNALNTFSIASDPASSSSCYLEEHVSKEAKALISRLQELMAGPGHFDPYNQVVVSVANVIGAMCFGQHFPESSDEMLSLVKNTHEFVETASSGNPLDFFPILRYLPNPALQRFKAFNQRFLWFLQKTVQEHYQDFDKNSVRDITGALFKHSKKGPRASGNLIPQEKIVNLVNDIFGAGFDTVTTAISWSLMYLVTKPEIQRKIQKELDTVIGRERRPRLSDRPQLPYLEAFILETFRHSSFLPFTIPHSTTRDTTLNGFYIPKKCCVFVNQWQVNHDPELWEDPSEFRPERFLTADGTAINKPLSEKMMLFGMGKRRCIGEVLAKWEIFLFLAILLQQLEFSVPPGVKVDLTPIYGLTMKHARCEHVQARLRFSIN
U.S. Environmental Protection Agency [EPA]
National Institutes of Environmental Health Sciences [NIEHS]
National Toxicology Program [NTP]
U.S. Food and Drug Administration [FDA]
Cytochrome P450 (CYP) enzymes are membrane-bound hemeproteins that play a key role in metabolism of drugs and xenobiotics. Evaluation of the effect of chemicals on CYP isozymes is useful to minimize the adverse drug reactions and toxicities in drug development process. Tox21 chemicals were tested for their effect on CYP enzyme activities by using P450-Glo (TM) screening systems (Promega Corporation, Madison, WI). These systems provide a luminescent method containing proluciferin substrates and are converted to luciferin products by CYP isozymes. The luciferin products formed are detected with a luciferin detection reagent, and the amount of light produced is proportional to CYP activity. P450-Glo (TM) CYP1A2 screening system (Catalog. No. V9770) was used to detect the compounds that interfere in CYP1A2 activity. The positive control compound used for CYP1A2 assay is furafylline (Sigma-Aldrich, St. Louis, MO).
Tox21 Assay Protocol Summary:
Two ul of enzyme-substrate mix was dispensed into medium binding white/solid 1536-well plates (Greiner Bio-One North America Inc., Monroe, NC) using a BioRaptr Flying Reagent Dispenser (FRD, Beckman Coulter, Brea, CA). Compounds dissolved in DMSO and positive control (furafyllline) were transferred to the assay plates at 23 nl using a Pintool station (Wako, San Diego, CA). The assay plates were incubated at room temperature for 10 min. Then 2 ul of NADPH regeneration solution was added to each well of the assay plates using an FRD and incubated at room temperature for 1 h. The reaction was stopped by adding 4 ul of detection reagent using an FRD and after 20 min incubation at room temperature the luminescence signal was measured using a ViewLux plate reader (Perkin Elmer, Shelton, CT). Data were expressed as relative luminescence units.
With `CN(C)CCCN`, the Potency result is “inactive”.
For the compound `COc1ccc(Nc2ccccc2)c(C)c1`, the Potency result is “inactive and 11.2 µM (active)”.
Turning to `c1ccc2c(c1)ccc1ccccc12`, the Potency was 6.16 µM (active) and 3.99 µM (active).
As to `CCCCCCCC(=O)OC`, the Potency entry is “inactive”.
The same measure, in the same setting: the result for `O=C(O)c1ccccc1C(c1ccc(O)cc1)c1ccc(O)cc1` reads “inactive”; that for `CC(O)COCC(C)O` (stereo not given), “inactive”.
In the case of `Cc1ccc(N(C)C)cc1`, the “activity change, negative = inhibition” value was -17.3% (inactive).
With `C#C[C@]1(O)CC[C@H]2[C@@H]3CCC4=CC(=O)CC[C@@H]4[C@H]3CC[C@@]21C`, the Potency entry was “inactive”.
On to `COS(C)(=O)=O`, for which the “activity change, negative = inhibition” value is -9.15% (inactive).
For the compound `CC(C)c1ccc(S(=O)(=O)O)cc1`, the Potency result is “inactive”.
Same read-out and setting: the same measure for `CC(=O)Nc1ccccc1`: “inactive”.
On to `CC1=CCC2CC1C2(C)C` (stereo not given), for which the Potency entry is “inactive”.
For the compound `CCCSc1ccc2nc(NC(=O)OC)[nH]c2c1`, the Potency was 5.64 µM (active) and 5.75 µM (active).
`Cc1cccnc1`: the “activity change, negative = inhibition” value was -11.1% (inactive).
In the case of `O=c1[nH]c(=O)n([C@H]2CCCO2)cc1F`, the Potency entry is “inactive”.
As to `CN(C)CCOCCN(C)C`, the “activity change, negative = inhibition” value is -20.6% (inactive).
For `C[Si](O[Si](C)(C)C)O[Si](C)(C)C`, the Potency result was “inactive”.
Still for that read-out and setting: the same measure for `CC(C)CC(=O)CC(C)C`: “inactive”; for `CCCCOC(=O)COc1ccc(Cl)cc1Cl`: 40.4 µM (active) and 39.9 µM (active).
For the compound `CCCCCCCCC/C=C/CC1CC(=O)OC1=O` (stereo not given), the Potency result is “inactive”.
With `CCCCC(CC)CO` (stereo not given), the Potency result was “inactive”.
On the same count and under the same terms, the result for `C[C@H]1C[C@H]2[C@@H]3CCC4=CC(=O)C=C[C@]4(C)[C@@]3(F)[C@@H](O)C[C@]2(C)[C@@]1(O)C(=O)CO` reads 22.4 µM (active) and inactive; that for `CCc1cccc(C)c1N`, 39.9 µM (active); that for `OCC(CO)(CBr)CBr`, 40.4 µM (active) and inactive.
As to `CCCCN(CCCC)CCCC`, the Potency is 35.5 µM (active) and inactive.
`CC1CCC2CC1C2(C)C` (stereo not given): the Potency entry is “inactive”.
With `Nc1cc([N+](=O)[O-])ccc1O`, the Potency is 39.9 µM (active).
The same measure, in the same setting: the same measure for `ON=C1CCCCC1`: 32 µM (active) and inactive.
On to `O=C(O)CCCC[C@@H]1SC[C@@H]2NC(=O)N[C@@H]21`, for which the Potency result was “inactive”.
Regarding `Cc1ccc2oc(=O)ccc2c1`, the Potency was 32.6 µM (active) and 31.7 µM (active).
Turning to `CCCCCC/C(C=O)=C\c1ccccc1`, the Potency is 22.7 µM (active) and 8.94 µM (active).
With `CC1=C(C)S(=O)(=O)CCS1(=O)=O`, the “activity change, negative = inhibition” value is -16.4% (inactive).
For `CC(c1cc2ccccc2s1)N(O)C(N)=O` (stereo not given), the Potency was 8.94 µM (active) and 11.5 µM (active).
For `CCc1ccc(CCOc2ccc(CC3SC(=O)NC3=O)cc2)nc1` (stereo not given), the “activity change, negative = inhibition” value is 2.3% [at 53 µM] (inactive).
On to `C=C(C)C(=O)OCCOCCOCCOC(=O)C(=C)C`, for which the Potency is 40 µM (active) and 28.3 µM (active).
As to `O=C(O)CCCCCCCCCCC(=O)O`, the “activity change, negative = inhibition” value is -18.3% (inactive).
In the case of `CC[C@H](C)C(=O)O[C@H]1C[C@@H](C)C=C2C=C[C@H](C)[C@H](CC[C@@H]3C[C@@H](O)CC(=O)O3)[C@H]21`, the “activity change, negative = inhibition” value was -6.66% [at 53 µM] (inactive).
On to `CCCCCCCCCCCCCCO`, for which the Potency was 22.4 µM (active).
Take `OC[C@H]1O[C@@](CO)(O[C@H]2O[C@H](CO)[C@@H](O)[C@H](O)[C@H]2O)[C@@H](O)[C@@H]1O`: the “activity change, negative = inhibition” value was -11.7% (inactive).
`CCCCC(CC)COC(=O)CCCCC(=O)OCC(CC)CCCC` (stereo not given): the Potency result is “inactive and 35.6 µM (active)”.
